Several values for one entry are separate records, joined by “and”; a condition that tells them apart may be missing. Equal values may be shown once. Some compounds were tested as several samples or in several runs, with calls that do not always agree. Activity calls are given as the source filed them. A call without a number means that no potency is given here. Unless noted, calls come from the whole dose curve; as a rule, active = well fitted curve in the direction sought with a large enough effect in the repeat runs; inconclusive = weak or mixed curves; inactive = no such curve, though single readings can be large; an effect the other way counts as inactive or inconclusive.
Tests used:
[1] = qHTS assay to identify small molecule antagonists of the thyroid receptor (TR) signaling pathway - cell viability counter screen (AID 743064); note: nearly all actives have a fitted effect of over 50% in size; note: potency is the fitted concentration of half-maximal effect
Method in brief: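 GH3.TRE-Luc rat pituitary cells dosed after 4 hr plating, co-stimulated with T3 at 1 nM final, incubated 23.5 h at 37 C. Viability measured in the same wells by CellTiter-Fluor fluorescence after 30 min further at 37 C.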

[2] = system: thyroid hormone receptor (rat, GH3 cells); experiment: qHTS assay to identify small molecule agonists of the thyroid receptor (TR) signaling pathway (AID 743066; calls by dose curve)
[3] = molecular target: Estrogen receptor (Homo sapiens) (UniProt P03372); experiment: qHTS assay to identify small molecule antagonists of the estrogen receptor alpha (ER-alpha) signaling pathway (AID 743069; active = well fitted curve in the direction sought with a large enough effect in the signal ratio in the repeat runs, not every such curve was filed as active; inconclusive = weak or mixed curves, or effect the other way; inactive = no such curve, though single readings can be large or run the other way; the % refers to the signal ratio; note: potency is the fitted concentration of half-maximal effect)
Method in brief: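 In this cell-based reporter format, GripTite HEK293 cells harbouring ER-alpha-UAS-bla were grown overnight with 2% charcoal-stripped FBS, dosed with DMSO-dissolved compounds, then challenged with 17beta-estradiol. After 18 hr at 37C, beta-lactamase activity was detected by FRET fluorescence.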

[4] = qHTS assay to identify small molecule antagonists of the estrogen receptor alpha (ER-alpha) signaling pathway - cell viability counter screen (AID 743074; calls by dose curve; note: nearly all actives have a fitted effect of over 45% in size)
[5] = molecular target: Estrogen receptor (Homo sapiens) (UniProt P03372); experiment: qHTS assay to identify small molecule agonists of the estrogen receptor alpha (ER-alpha) signaling pathway (AID 743075; calls by dose curve; note: potency is the fitted concentration of half-maximal effect)
[6] = molecular target: Estrogen receptor (Homo sapiens) (UniProt P03372); experiment: qHTS assay to identify small molecule agonists of the estrogen receptor alpha (ER-alpha) signaling pathway using the BG1 cell line (AID 743079); conditions: BG1Luc4E2 cells, ERE-luciferase agonist, 22 h; activation: at 70.3 µM (top of the series); note: nearly all actives have a fitted effect of over 20% in size; note: potency is the fitted concentration of half-maximal effect
[7] = qHTS assay to identify small molecule antagonists of the estrogen receptor alpha (ER-alpha) signaling pathway using the BG1 cell line (AID 743080; calls by dose curve;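 note: BG1 cells stimulated with 17beta-estradiol alongside compound; nearly all actives have a fitted effect of over 25% in size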; note: potency is the fitted concentration of half-maximal effect)
Method in brief: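 Quantitative HTS on the Tox21 10K library: BG1 cells with endogenous ER-alpha and ERE-luciferase reporter, 17beta-estradiol stimulation, 21.5 h compound exposure, luminescence endpoint with parallel fluorescence cytotoxicity counter-read.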

[8] = qHTS assay to identify small molecule antagonists of the estrogen receptor alpha (ER-alpha) signaling pathway using the BG1 cell line - cell viability counter screen (AID 743081);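 note: compound given together with 17beta-estradiol as the ER stimulus; nearly all actives have a fitted effect of over 45% in size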; note: potency is the fitted concentration of half-maximal effect
[9] = qHTS assay to identify small molecule antagonists of the peroxisome proliferator-activated receptor gamma (PPARg) signaling pathway - cell viability counter screen (AID 743194); note: nearly all actives have a fitted effect of over 55% in size
Method in brief: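 Cytotoxicity counter screen in PPARg-bla HEK293H cells, same wells as reporter assay. Compounds plus 50 nM rosiglitazone (final) for 17 h at 37 C, then viability read by CellTiter-Glo luminescence.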

[10] = qHTS assay for small molecule agonists of the antioxidant response element (ARE) signaling pathway (AID 743202; active = well fitted activation curve with a large enough effect in the signal ratio in the repeat runs, not every such curve was filed as active; inconclusive = weak or mixed curves, or effect the other way; inactive = no such curve, though single readings can be large or run the other way; the % refers to the signal ratio)
Method in brief: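 HepG2 ARE-bla cells; 16 h treatment at 37 C; FRET-based beta-lactamase fluorescence read after 2 h substrate incubation at room temperature.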

[11] = qHTS assay for small molecule agonists of the antioxidant response element (ARE) signaling pathway - cell viability counter screen (AID 743203; calls by dose curve; note: nearly all actives have a fitted effect of over 55% in size)
Method in brief: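 ATP content via CellTiter-Glo luminescence served as the viability measure. Cells: ARE-bla HepG2, 2,000 per well. Exposure: 16 hrs, 37C/5% CO2.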

[12] = qHTS assay for small molecule activators of the heat shock response signaling pathway - cell viability counter screen (AID 743209); note: nearly all actives have a fitted effect of over 50% in size
Method in brief: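 Compounds dissolved in DMSO were added to overnight-plated HSE-bla HeLa cells and left 5 h at 37 C. Cell viability was quantified by luminescence using CellTiter-Glo.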

[13] = molecular target: Aromatase (Homo sapiens) (UniProt P11511); experiment: qHTS assay to identify aromatase inhibitors (AID 743083); note: nearly all actives have a fitted effect of over 55% in size; note: potency is the fitted concentration of half-maximal effect
[14] = qHTS assay to identify aromatase inhibitors - cell viability counter screen (AID 743084);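 note: cells stimulated with testosterone during compound exposure; nearly all actives have a fitted effect of over 55% in size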; note: potency is the fitted concentration of half-maximal effect
[15] = molecular target: Aryl hydrocarbon receptor (Homo sapiens) (UniProt P35869); experiment: qHTS assay to identify small molecule that activate the aryl hydrocarbon receptor (AhR) signaling pathway (AID 743085); note: nearly all actives have a fitted effect of over 15% in size; note: potency is the fitted concentration of half-maximal effect;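 for activation: HG2L7.5c1 human HepG2 liver cells with stably integrated DRE-driven firefly reporter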
Method in brief: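 HepG2 cells stably carrying a 20-DRE firefly luciferase reporter (HG2L7.5c1) treated with compound for 24 hr at 37C. Luciferase read by ONE-Glo luminescence, with CellTiter-Fluor viability read first.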

[16] = molecular target: Peroxisome proliferator-activated receptor gamma (Homo sapiens) (UniProt P37231); experiment: qHTS assay to identify small molecule agonists of the peroxisome proliferator-activated receptor gamma (PPARg) signaling pathway (AID 743094; active = well fitted activation curve with a large enough effect in the signal ratio in the repeat runs, not every such curve was filed as active; inconclusive = weak or mixed curves, or effect the other way; inactive = no such curve, though single readings can be large or run the other way; the % refers to the signal ratio)
Method in brief: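 Agonism was assessed in a beta-lactamase reporter system, HEK293H cells with a stably integrated UAS-bla construct under PPARg control; the 17 h treatment at 37C preceded a 1 h room-temperature FRET substrate read.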

[17] = qHTS assay for small molecule activators of the heat shock response signaling pathway (AID 743210; active = well fitted activation curve with a large enough effect in the signal ratio in the repeat runs, with a control signal flat, not every such curve was filed as active; inconclusive = weak or mixed curves; the % refers to the signal ratio;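 note: HeLa cells with beta-lactamase reporter driven by heat shock elements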)
Method in brief: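 Following overnight attachment, HSE-bla HeLa cells received test compounds for 5 h at 37 C; beta-lactamase activity was then detected via FRET substrate fluorescence.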

[18] = qHTS assay to identify small molecule that activate the aryl hydrocarbon receptor (AhR) signaling pathway - cell viability counter screen (AID 743086); note: nearly all actives have a fitted effect of over 45% in size; note: potency is the fitted concentration of half-maximal effect
Method in brief: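 HepG2-AhR-luc (HG2L7.5c1) cells, 4000/well, treated 24 h at 37 C with compound; viability measured as CellTiter-Fluor fluorescence after 30 min in the same wells as the luciferase read.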

[19] = molecular target: Peroxisome proliferator-activated receptor gamma (Homo sapiens) (UniProt P37231); experiment: qHTS assay to identify small molecule antagonists of the peroxisome proliferator-activated receptor gamma (PPARg) signaling pathway (AID 743191; calls by dose curve; note: nearly all actives have a fitted effect of over 30% in size; note: potency is the fitted concentration of half-maximal effect)
Method in brief: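 GeneBLAzer PPARg UAS-bla HEK293H cells, 5 h post-plating, exposed to compounds 17 h at 37C. LiveBLAzer B/G FRET substrate added for 1 h at room temperature; beta-lactamase reporter read by fluorescence intensity.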

[20] = qHTS assay to identify small molecule antagonists of the thyroid receptor (TR) signaling pathway (AID 743065); note: nearly all actives have a fitted effect of over 55% in size; note: potency is the fitted concentration of half-maximal effect
Method in brief: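 GH3.TRE-Luc rat pituitary cells (two TREs driving luciferase) were dosed with compound, then stimulated with 1 nM T3 (final) for 23.5 h at 37 C. ONE-Glo luminescence was the read-out, with CellTiter-Fluor fluorescence as the cytotoxicity counter-screen.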

Sequence of Aryl hydrocarbon receptor (Homo sapiens) (P35869 whole entry, looked up): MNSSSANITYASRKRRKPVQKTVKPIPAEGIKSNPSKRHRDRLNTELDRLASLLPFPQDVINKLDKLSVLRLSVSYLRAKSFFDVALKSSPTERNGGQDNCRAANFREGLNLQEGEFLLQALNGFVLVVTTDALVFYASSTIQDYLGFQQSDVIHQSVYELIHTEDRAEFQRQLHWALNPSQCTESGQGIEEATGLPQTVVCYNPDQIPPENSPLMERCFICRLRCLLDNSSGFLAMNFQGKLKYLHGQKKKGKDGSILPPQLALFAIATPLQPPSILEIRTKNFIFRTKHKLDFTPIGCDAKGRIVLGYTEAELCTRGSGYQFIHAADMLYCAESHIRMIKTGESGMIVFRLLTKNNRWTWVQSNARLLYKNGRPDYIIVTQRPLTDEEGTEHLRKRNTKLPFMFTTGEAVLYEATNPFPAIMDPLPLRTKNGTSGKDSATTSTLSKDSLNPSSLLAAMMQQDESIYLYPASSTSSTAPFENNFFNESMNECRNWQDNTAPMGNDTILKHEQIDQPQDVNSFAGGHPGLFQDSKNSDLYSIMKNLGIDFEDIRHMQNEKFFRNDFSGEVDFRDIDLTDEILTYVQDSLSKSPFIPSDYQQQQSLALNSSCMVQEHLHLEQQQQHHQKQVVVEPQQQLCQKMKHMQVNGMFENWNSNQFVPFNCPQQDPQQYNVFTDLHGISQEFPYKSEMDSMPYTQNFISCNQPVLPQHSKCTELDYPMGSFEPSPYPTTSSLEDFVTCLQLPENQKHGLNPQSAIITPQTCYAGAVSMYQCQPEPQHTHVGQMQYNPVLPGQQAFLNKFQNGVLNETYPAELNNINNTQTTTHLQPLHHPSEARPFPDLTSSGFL
Sequence of Estrogen receptor (Homo sapiens) (P03372 whole entry, looked up): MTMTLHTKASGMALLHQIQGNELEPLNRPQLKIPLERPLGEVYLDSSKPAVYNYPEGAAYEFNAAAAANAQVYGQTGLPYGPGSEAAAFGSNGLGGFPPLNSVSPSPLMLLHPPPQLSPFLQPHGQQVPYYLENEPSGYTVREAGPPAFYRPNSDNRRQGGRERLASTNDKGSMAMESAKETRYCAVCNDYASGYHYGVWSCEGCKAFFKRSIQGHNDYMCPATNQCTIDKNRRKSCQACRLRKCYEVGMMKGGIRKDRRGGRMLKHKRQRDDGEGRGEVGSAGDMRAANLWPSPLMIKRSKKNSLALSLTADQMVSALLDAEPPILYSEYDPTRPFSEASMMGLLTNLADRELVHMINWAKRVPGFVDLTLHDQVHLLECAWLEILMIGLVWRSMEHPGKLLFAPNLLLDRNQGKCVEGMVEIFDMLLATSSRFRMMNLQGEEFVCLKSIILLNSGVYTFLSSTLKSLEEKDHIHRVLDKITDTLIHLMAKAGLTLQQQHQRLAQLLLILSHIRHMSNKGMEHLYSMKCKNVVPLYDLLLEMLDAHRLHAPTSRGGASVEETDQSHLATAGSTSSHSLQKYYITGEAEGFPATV
Sequence of Aromatase (Homo sapiens) (P11511 whole entry, looked up): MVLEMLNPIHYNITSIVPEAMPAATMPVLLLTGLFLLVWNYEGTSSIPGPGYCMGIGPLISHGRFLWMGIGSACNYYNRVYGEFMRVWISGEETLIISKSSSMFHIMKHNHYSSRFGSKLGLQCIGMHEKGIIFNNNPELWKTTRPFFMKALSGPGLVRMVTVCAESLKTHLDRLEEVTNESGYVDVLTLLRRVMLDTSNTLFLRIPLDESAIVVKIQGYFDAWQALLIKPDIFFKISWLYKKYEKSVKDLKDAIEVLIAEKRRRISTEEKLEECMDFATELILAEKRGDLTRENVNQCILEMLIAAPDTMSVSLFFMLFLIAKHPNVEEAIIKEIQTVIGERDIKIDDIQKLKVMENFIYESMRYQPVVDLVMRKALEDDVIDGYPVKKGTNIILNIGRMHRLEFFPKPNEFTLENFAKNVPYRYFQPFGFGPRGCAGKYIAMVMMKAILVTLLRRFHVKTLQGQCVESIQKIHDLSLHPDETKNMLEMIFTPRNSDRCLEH
Sequence of Peroxisome proliferator-activated receptor gamma (Homo sapiens) (P37231 whole entry, looked up): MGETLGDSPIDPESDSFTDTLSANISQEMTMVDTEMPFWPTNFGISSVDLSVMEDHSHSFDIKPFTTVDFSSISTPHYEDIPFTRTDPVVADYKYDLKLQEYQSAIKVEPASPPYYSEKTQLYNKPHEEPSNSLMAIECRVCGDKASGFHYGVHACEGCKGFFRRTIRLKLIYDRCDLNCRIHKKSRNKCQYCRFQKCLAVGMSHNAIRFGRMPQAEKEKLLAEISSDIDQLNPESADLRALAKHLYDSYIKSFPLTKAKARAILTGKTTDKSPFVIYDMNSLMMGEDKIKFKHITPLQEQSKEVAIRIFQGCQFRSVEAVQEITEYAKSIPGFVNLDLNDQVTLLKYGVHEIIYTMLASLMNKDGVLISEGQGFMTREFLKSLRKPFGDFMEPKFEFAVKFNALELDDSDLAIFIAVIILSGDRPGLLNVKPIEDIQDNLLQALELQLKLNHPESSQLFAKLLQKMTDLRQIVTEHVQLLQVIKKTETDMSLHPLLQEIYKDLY

SMILES	Potency [1]	outcome [2]	Potency [3]	Potency [4]	Potency [5]	Potency [6]	Potency [7]	Potency [8]	Potency [9]	Potency [10]	Potency [11]	Potency [12]	Potency [13]	Potency [14]	Potency [15]	Potency [16]	Potency [17]	Potency [18]	Potency [19]	Potency [20]
Brc1cc(Br)c(Oc2cc(Br)c(Br)cc2Br)cc1Br	inactive	inactive	inactive	inactive	inactive	inactive	inactive	inactive	inactive	inactive	inactive	inactive	–	–	–	–	–	–	–	–
O=C1Cc2ccccc2N1c1c(Cl)cccc1Cl	inactive	inactive	–	inactive	43.6 µM [inconclusive] (active)	10.9 µM (active)	68.6 µM (active)	inactive	inactive	–	inactive	inactive	inactive	inactive	inactive	inactive	inactive	–	–	–
CC(C)c1nc(CN(C)C(=O)N[C@H](C(=O)N[C@@H](Cc2ccccc2)C[C@H](O)[C@H](Cc2ccccc2)NC(=O)OCc2cncs2)C(C)C)cs1	15 µM (active)	inactive	–	inactive	inactive	inactive	inactive	–	inactive	–	inactive	inactive	inactive	inactive and 23.7 µM (active)	inactive	–	inactive	inactive and 13.3 µM (active)	–	–
O=C1NCCN1CCO	inactive	inactive	–	inactive	–	–	–	inactive	inactive	inactive	inactive	inactive	inactive	–	–	inactive	inactive	inactive	inactive	–
CC(=O)N/N=C/c1ccc([N+](=O)[O-])o1	18.8 µM (active)	–	inactive	inactive	inactive	–	inactive	inactive	inactive	–	inactive	–	–	–	–	inactive	–	–	–	–
O=C(O)c1cccc(-c2noc(-c3ccccc3F)n2)c1	–	inactive	–	–	–	–	–	inactive	–	–	–	inactive	inactive	inactive	–	–	inactive	inactive	–	10.6 µM (active)
CN(C)CCN1C(=O)c2ccccc2N(C)c2ccccc21	–	inactive	inactive	inactive	inactive	inactive	inactive	inactive	inactive	inactive	inactive	inactive	inactive	inactive	inactive	inactive	–	inactive	inactive	–
CN1CC(=O)N2[C@H](c3ccc4c(c3)OCO4)c3[nH]c4ccccc4c3C[C@@H]2C1=O	–	inactive	inactive	–	inactive	inactive	–	inactive	inactive	inactive	inactive	inactive	inactive	–	–	inactive	inactive	–	inactive	inactive
N#CCCN(CCO)CCO	–	inactive	inactive	inactive	inactive	inactive	inactive	inactive	inactive	–	inactive	inactive	inactive	inactive	inactive	–	–	inactive	–	inactive
Oc1c(I)cc(I)c2cccnc12	inactive	–	6.01 µM [cytotoxic] (active)	–	inactive	inactive	–	inactive	–	–	inactive	inactive	inactive	inactive	–	inactive	inactive	inactive	18.8 µM (active)	–
CCCCCC#CC(=O)OC	–	inactive	inactive	inactive	inactive	inactive	inactive	inactive	inactive	inactive	inactive	inactive	inactive	inactive	inactive	inactive	inactive	inactive	inactive	inactive
CC(CN(C)C)C(C)(O)Cc1ccc(Cl)cc1 (stereo unspecified)	–	inactive	inactive	inactive	inactive	inactive	inactive	–	inactive	inactive	inactive	inactive	inactive	inactive	inactive	inactive	–	–	inactive	inactive
Cc1ccccc1S	–	inactive	inactive	inactive	inactive	inactive	inactive	inactive	inactive	–	inactive	–	inactive	inactive	inactive	inactive	–	inactive	inactive	inactive
C[C@@H]1CC(=O)NN=C1c1ccc(NN=C(C#N)C#N)cc1	15 µM (active)	–	inactive	inactive	inactive	–	inactive	23.7 µM (active)	inactive	–	inactive	inactive	29.8 µM (active)	26.6 µM (active)	15 µM (active)	–	–	26.6 µM (active)	–	–
O=C(CCCN1CC=C(n2c(=O)[nH]c3ccccc32)CC1)c1ccc(F)cc1	–	inactive	inactive	inactive	inactive	inactive	inactive	inactive	inactive	inactive	inactive	inactive	inactive	inactive	inactive	inactive	inactive	inactive	inactive	–
CC(=O)Nc1cc(S(=O)(=O)O)cc2cc(S(=O)(=O)O)c(N=Nc3ccccc3)c(O)c12	–	inactive	inactive	inactive	inactive	–	–	8.63 µM (active)	inactive	inactive	inactive	inactive	inactive	24.3 µM (active)	–	inactive	–	19.3 µM (active)	–	inactive
